Laboratory results reported in PubChem BioAssay (NCI).
This is part of a sample that, as a whole, favours compounds with a hit. Of some 79,000 tested, about 15% had one in any assay. Activity calls are given as the source filed them. Cut-off read from the data, not from the text of the source: active = growth inhibition above about 70%; inactive = the rest.

Experiments:
[1] = NCI Yeast Anticancer Drug Screen. Data for the rad52 strain (AID 147);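 note: 0% = growth of vehicle-treated control cultures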; conditions: S. cerevisiae rad52 mutant growth inhibition, hits give high values
Procedure, shortened: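 The repair-mutant yeast strain was incubated with compounds, then growth was read and inhibition derived relative to vehicle.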

[2] = NCI Yeast Anticancer Drug Screen. Data for the wt1 strain (AID 149);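 note: 0% = growth of vehicle-treated wt1 cultures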; conditions: S. cerevisiae wt1 strain (SPY 50644) growth inhibition, hits give high values
Procedure, shortened: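 Vehicle-normalised growth inhibition; strain wt1; compound exposure.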

[3] = NCI Yeast Anticancer Drug Screen. Data for the rad50EPP+ strain (AID 151);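 note: 0% = growth of vehicle-treated control cultures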; conditions: S. cerevisiae rad50 mutant strain, hits give high values
Procedure, shortened: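 Vehicle-normalised growth inhibition; rad50EPP+ yeast strain, altered in DNA damage repair, compound-treated.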

[4] = NCI Yeast Anticancer Drug Screen. Data for the mgt1 strain (AID 153); conditions: S. cerevisiae mgt1 mutant growth inhibition, hits give high values
Procedure, shortened: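 Vehicle-normalized growth inhibition is determined in mgt1 yeast, a strain selected for a defined alteration in DNA repair or cell cycle control.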

[5] = NCI Yeast Anticancer Drug Screen. Data for the rad50 strain (AID 155);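 note: 0% = growth of vehicle-only cultures of the same strain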; conditions: S. cerevisiae rad50 strain growth inhibition, hits give high values
Procedure, shortened: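 A DNA repair-deficient yeast mutant serves as the test organism; compound-induced growth inhibition is calculated against vehicle-treated cells.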

[6] = NCI Yeast Anticancer Drug Screen. Data for the mec2-1 strain (AID 157); conditions: S. cerevisiae mec2-1 strain, hits give high values
Procedure, shortened: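 Mutant yeast (mec2-1) grown with compound; growth inhibition relative to vehicle control reported.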

[7] = NCI Yeast Anticancer Drug Screen. Data for the rad14 strain (AID 159);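 note: 0% = growth of vehicle-treated control cultures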; conditions: S. cerevisiae rad14 strain growth inhibition, hits give high values
Procedure, shortened: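 Vehicle-treated cultures served as the baseline for growth inhibition of a DNA repair-mutant yeast strain exposed to each compound.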

[8] = NCI Yeast Anticancer Drug Screen. Data for the sgs1 mgt1 strain (AID 161);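 note: 0% = growth of cultures given vehicle only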; conditions: S. cerevisiae sgs1 mgt1 strain, hits give high values
Procedure, shortened: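 Growth of a repair-deficient yeast mutant was monitored after compound treatment and expressed as inhibition relative to vehicle-treated cultures.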

[9] = NCI Yeast Anticancer Drug Screen. Data for the CLN2oe strain (AID 163);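 note: 0% = growth of vehicle-only control cultures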; conditions: S. cerevisiae CLN2oe strain, hits give high values
Procedure, shortened: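 Compounds are applied to yeast harbouring a defined cell-cycle control change; reduced growth compared with vehicle-treated controls gives the value.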

[10] = NCI Yeast Anticancer Drug Screen. Data for the cln2 rad14 strain (AID 165);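 note: 0% = growth equal to vehicle treated cultures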; conditions: S. cerevisiae cln2 rad14 strain, hits give high values
Procedure, shortened: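 Readout is yeast growth inhibition versus vehicle-treated controls, using a strain with cln2 and rad14 alterations exposed to compound.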

[11] = NCI Yeast Anticancer Drug Screen. Data for the bub3 strain (AID 167); conditions: S. cerevisiae bub3 mutant strain, hits give high values
Procedure, shortened: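 Inhibition values come from growth of compound-treated mutant yeast normalised to vehicle-treated controls.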

[12] = NCI Yeast Anticancer Drug Screen. Data for the wt2 strain (AID 169);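 note: 0% = growth of vehicle-treated yeast cultures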; conditions: S. cerevisiae wt2 strain growth inhibition, hits give high values
Procedure, shortened: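 Against vehicle-treated controls, the growth of yeast exposed to each compound was compared, and the inhibition was recorded.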

[13] = NCI Yeast Anticancer Drug Screen. Data for the mlh1 strain (AID 171);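 note: 0% = growth of vehicle-treated control cultures of the same strain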; conditions: S. cerevisiae mlh1 strain growth inhibition, hits give high values
Procedure, shortened: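 Measured: yeast growth. Reference: vehicle-treated controls. Organism: strain with a defined alteration affecting DNA damage repair or cell cycle control, treated with compound.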

[14] = NCI Yeast Anticancer Drug Screen. Data for the mlh1 rad18 strain (AID 175); conditions: S. cerevisiae mlh1 rad18 strain growth inhibition, hits give high values
Procedure, shortened: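 Genetically defined yeast (DNA repair-deficient) exposed to compounds; growth inhibition determined relative to vehicle.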

[15] = at 5.0 µM (retest, dose inferred, filed as 0.5)
[16] = at 50.0 µM (retest, dose inferred, filed as 5.0)

Measured: growth inhibition

CC(Cc1ccccc1)N(C)Cc1nc(C2CCC([N+](=O)[O-])O2)no1 (stereo not drawn)
active: [1]; at 100.0 µM 84% | [5]; [16] 95% | [5]; at 50.0 µM 84.7% | [5]; at 100.0 µM 81% | [6]; [16] 98% | [7]; at 33.0 µM 70% | [7]; at 100.0 µM 93% | [8]; [16] 99% | [8]; at 50.0 µM 85.3% | [9]; at 100.0 µM 93% | [10]; [16] 94% | [10]; at 50.0 µM 88% | [11]; [16] 100% | [11]; at 50.0 µM 90% | [11]; at 100.0 µM 79% | [14]; [16] 97% | [14]; at 50.0 µM 80.2%
inactive: [1]; at 1.2 µM 6% | [1]; at 3.7 µM 14% | [1]; at 11.0 µM 22% | [1]; at 33.0 µM 53% | [2]; at 1.2 µM -1% | [2]; at 3.7 µM 0% | [2]; at 11.0 µM 2% | [2]; at 33.0 µM 3% | [2]; at 100.0 µM 8% | [3]; at 1.2 µM 5% | [3]; at 3.7 µM 14% | [3]; at 11.0 µM 27% | [3]; at 33.0 µM 44% | [3]; at 100.0 µM 42% | [4]; at 1.2 µM 1% | [4]; at 3.7 µM -1% | [4]; at 11.0 µM 13% | [4]; at 33.0 µM 25% | [4]; at 100.0 µM 49% | [5]; at 1.2 µM 4% | [5]; at 3.7 µM 10% | [5]; [15] 17% | [5]; at 11.0 µM 10% | [5]; at 33.0 µM 46% | [6]; at 1.2 µM 4% | [6]; at 3.7 µM 2% | [6]; [15] 18% | [6]; at 11.0 µM 4% | [6]; at 33.0 µM 17% | [6]; at 50.0 µM 66% | [6]; at 100.0 µM 33% | [7]; at 1.2 µM 5% | [7]; at 3.7 µM 14% | [7]; at 11.0 µM 45% | [8]; [15] 35% | [9]; at 1.2 µM -1% | [9]; at 3.7 µM 1% | [9]; at 11.0 µM 8% | [9]; at 33.0 µM 48% | [10]; [15] 5% | [11]; at 1.2 µM 0% | [11]; at 3.7 µM 9% | [11]; [15] -16% | [11]; at 11.0 µM 20% | [11]; at 33.0 µM 54% | [12]; at 1.2 µM 0% | [12]; at 3.7 µM 3% | [12]; at 11.0 µM 9% | [12]; at 33.0 µM 27% | [12]; at 100.0 µM 34% | [13]; at 1.2 µM -1% | [13]; at 3.7 µM -3% | [13]; at 11.0 µM 2% | [13]; at 33.0 µM 14% | [13]; at 100.0 µM 17% | [14]; [15] 47%
